Holding throughout (assay): NCI-60 one-dose screen, 48 h (100 = growth as untreated, 0 = no growth, -100 = all killed)
Holding throughout (conditions): 10 µM unless noted

The subject of test [1] is NCI-H23 lung.
Test [2] relates to NCI-H226 lung.
Test [3] deals with NCI-H322M lung.
The test system of test [4] is HOP-62 NSCLC.
Test [5] has as its system NCI-H460 lung.
The subject of test [6] is HOP-92 NSCLC.
Test [7] concerns NCI-H522 lung.
Test [8] concerns A549/ATCC NSCLC.
Test [9] has as its system 786-0 renal.
In test [10] the test system is COLO 205 colon.

SMILES strings stand for the structures. About 83,000 compounds went through this panel and 20% of them were active in at least one assay; those are over-represented in the sample as a whole.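 In brief: 96-well plates, 48 h treatment, single concentration, percent growth endpoint.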 Values without a mark were called inactive. Calls of active or inactive are those of the source. The calls were made as follows: active = growth percent below 10; inactive = the rest.

As to `O=C(CCN1CCCC1)Nc1ccc2c(NCCCc3ccccc3)c3ccccc3nc2c1`, the growth in test [1] is 14.8%; in test [2], 42.3%; in test [3] it was 16.6%; in test [4], 24.7%; in [5], -72.2% (active); in test [6], 21.5%. Also, the growth was -49.9% (active) in [7], 15.5% in test [8], 24.9% in test [9] and -50.4% (active) in test [10].
For `COc1cccc(-c2nc3occn3c2-c2ccnc(NCCNS(=O)(=O)c3ccc(C(F)(F)F)cc3)n2)c1`, the growth in test [1] was 98.2%; in [2] it was 75.8%; in [3], 98.9%; in test [4], 119%; in [5], 88%; in test [6], 95.9%. The growth in test [7] was 86.6%; in test [8], 87.9%; in test [9], 79.5%; in test [10], 77.7%.
`COc1cccc(-c2cc(C(=O)Nc3ccc(/C=C/c4ccc(OC5CCN(C)CC5)cc4)cc3)ccc2OC)c1`: the growth in test [1] was 12.6%; in test [2], 76.2%; in test [3], 5.51% (active); in test [4], -27.5% (active); in test [5], -72.3% (active); in [6] it was 11%. Further, the growth in test [7] is -46.3% (active); in test [8], -34% (active); in [9] it was -95.2% (active); in test [10], 29.1%.
Consider `Cc1cnc(C(=O)Nc2nc3ccc(S(=O)(=O)Nc4ccc(C5(C(F)(F)F)CC5)cc4)cc3[nH]2)cn1`, for which the growth in test [1] is 33.9%; in [2], 13.2%; in [3], 33.9%; in test [4], 21.1%; in test [5], 0.982% (active); in test [6], 32.8%. The growth in test [7] is 16%; in test [8], 23.7%; in test [9] it was 26.2%; in test [10], -1.76% (active).
As for `CN(C)c1ccc(Nc2c3ccccc3nc3cc(NC(=O)CCN4CCCC4)ccc23)cc1`, the growth is -42.5% (active) in test [1]; -1.19% (active) in [2]; -14.6% (active) in test [3]; -8.55% (active) in [4]; -65.5% (active) in test [5]; -9.52% (active) in test [6]. In addition, the growth in test [7] is -32.8% (active); in [8], -33.5% (active); in [9], -54% (active); in test [10], -27.3% (active).
Take `NS(=O)(=O)c1ccc(CCN2C(=O)C=CC2=O)cc1`: the growth in [1] is 94.6%; in test [2], 101%; in [3], 97.3%; in test [4], 97.1%; in test [5], 115%; in [6], 108%. The growth in test [7] was 84.6%; in [8], 104%; in test [9] it was 106%; in test [10] it was 123%.
Take `CCCCOc1ccc(/C(C)=N/Nc2cc(C)nc3ccc(Br)cc23)cc1`: the growth is 90.7% in test [1]; 89.6% in test [2]; 103% in test [3]; 88.7% in [4]; 14.2% in test [5]; 78.4% in test [6]. The growth was 96.9% in test [7], 92.5% in [8], 95.1% in test [9] and 26.5% in [10].
On to `CCCCC[n+]1ccc(SCC(=O)N(C)c2ccc(Oc3ccccc3)cc2)c2ccccc21`, for which the growth is 90.3% in [1]; 106% in test [2]; 107% in test [3]; 115% in test [4]; 107% in test [5]; 99.9% in test [6]. Further, the growth in test [7] is 63.3%; in test [8], 96.2%; in test [9] it was 102%; in test [10] it was 20.9%.
Consider `CCCOc1ccc(/C=N/Nc2cc(C)nc3ccc(Cl)cc23)cc1`, for which the growth is 75.9% in test [1]; 88.3% in [2]; 62.1% in test [3]; 75.2% in test [4]; -37.5% (active) in test [5]; 69.2% in test [6]. Moreover, the growth in test [7] was 86.9%; in test [8] it was 36.9%; in test [9], -86.4% (active); in test [10], -80.7% (active).
As to `O=C(C1CCC1)N1N=C(c2ccc(-n3ccc(C(F)(F)F)n3)cc2)CC1c1ccc[nH]1` (stereo not given), the growth is 101% in [1]; 107% in test [2]; 90.1% in test [3]; 108% in test [4]; 101% in test [5]; 130% in test [6]. The growth is 84.7% in test [7], 89.3% in [8], 95.8% in [9] and 113% in [10].
On to `C#CCNC(=O)c1cccc2c1cc(C)n2-c1nc2c(c(NCc3ccccc3)n1)CCCC2`, for which the growth in test [1] is -42.8% (active); in [2], -67.1% (active); in test [3], -4.53% (active); in test [4], -6.14% (active); in test [5] it was -30.8% (active); in [6], -61% (active). Also, the growth in [7] is -25.8% (active); in test [8], -29.5% (active); in [9], -48.4% (active); in test [10] it was -46.4% (active).
Turning to `COc1cc2c3c(c4c5ccccc5[nH]c4c2c(OC)c1OC)C(=O)N(CCN1CCOCC1)C3=O`, the growth in [1] is 63%; in [2], 69.8%; in test [3], 68.2%; in [4] it was 59.9%; in [5], 18.6%; in [6] it was 75.4%. For the same molecule, the growth was 35.4% in [7], 45.1% in [8], 56.2% in [9] and 56.4% in test [10].

(Values after PubChem BioAssay (NCI).)
